{"source": "paper PMC11062922", "about": "(Nature Chemical Biology, 2023)", "parameters_in_all_cases": "species or system human, MV4-11 + K-562 + COLO205 + SK-N-BE2 + OVCAR-8", "key": {"HSPE1": {"test_system": "HSPE1", "settings": "read-out: apparent Kd; compound concentrations:100 nM and 1000 nM (sheet 'Samples'); n = 1"}, "NQO2": {"test_system": "NQO2", "settings": "read-out: apparent Kd; compound concentrations:100 nM and 1000 nM (sheet 'Samples'); n = 1"}, "TGFBR1": {"test_system": "TGFBR1", "settings": "read-out: apparent Kd; compound concentrations: 100 nM and 1000 nM (sheet 'Samples'), CATDS: 0.31893275464491699; n = 1"}, "IARS": {"test_system": "IARS", "settings": "read-out: apparent Kd, n = 1"}, "RIOK2": {"test_system": "RIOK2", "settings": "read-out: apparent Kd, n = 1"}, "ILK": {"test_system": "ILK", "settings": "read-out: apparent Kd, n = 1"}, "MAPK10": {"test_system": "MAPK10", "settings": "read-out: apparent Kd; compound concentrations: 100 nM and 1000 nM (sheet 'Samples'), CATDS: 0.50898583433438105; n = 1"}, "IRAK3": {"test_system": "IRAK3", "settings": "read-out: apparent Kd; compound concentrations:100 nM and 1000 nM (sheet 'Samples'); n = 1"}, "STK16": {"test_system": "STK16", "settings": "read-out: apparent Kd; compound concentrations:100 nM and 1000 nM (sheet 'Samples'); n = 1"}, "JAK2": {"test_system": "JAK2", "settings": "read-out: apparent Kd, n = 1"}, "MERTK": {"test_system": "MERTK", "settings": "read-out: apparent Kd; compound concentrations:100 nM and 1000 nM (sheet 'Samples'); n = 1"}, "PIK3CB": {"test_system": "PIK3CB", "settings": "read-out: apparent Kd; compound concentrations:100 nM and 1000 nM (sheet 'Samples'); n = 1"}, "PIK3CD": {"test_system": "PIK3CD", "settings": "read-out: apparent Kd; compound concentrations:100 nM and 1000 nM (sheet 'Samples'); n = 1"}, "TAOK3": {"test_system": "TAOK3", "settings": "read-out: apparent Kd; compound concentrations:100 nM and 1000 nM (sheet 'Samples'); n = 1"}, "PKN3": {"test_system": "PKN3", "settings": "read-out: apparent Kd; compound concentrations:100 nM and 1000 nM (sheet 'Samples'); n = 1"}, "PRKX": {"test_system": "PRKX", "settings": "read-out: apparent Kd; compound concentrations:100 nM and 1000 nM (sheet 'Samples'); n = 1"}, "ROCK2": {"test_system": "ROCK2", "settings": "read-out: apparent Kd; compound concentrations:100 nM and 1000 nM (sheet 'Samples'); n = 1"}, "PRKCA": {"test_system": "PRKCA", "settings": "read-out: apparent Kd, n = 1"}, "PRKCB": {"test_system": "PRKCB", "settings": "read-out: apparent Kd, n = 1"}, "PRKCD": {"test_system": "PRKCD", "settings": "read-out: apparent Kd; compound concentrations:100 nM and 1000 nM (sheet 'Samples'); n = 1"}, "PRKCQ": {"test_system": "PRKCQ", "settings": "read-out: apparent Kd; compound concentrations:100 nM and 1000 nM (sheet 'Samples'); n = 1"}, "RPS6KA6": {"test_system": "RPS6KA6", "settings": "read-out: apparent Kd; compound concentrations:100 nM and 1000 nM (sheet 'Samples'); n = 1"}, "RPS6KB1": {"test_system": "RPS6KB1", "settings": "read-out: apparent Kd; compound concentrations:100 nM and 1000 nM (sheet 'Samples'); n = 1"}, "SLK": {"test_system": "SLK", "settings": "read-out: apparent Kd; compound concentrations:100 nM and 1000 nM (sheet 'Samples'); n = 1"}, "MAPK11": {"test_system": "MAPK11", "settings": "read-out: apparent Kd, n = 1"}, "MAPK14": {"test_system": "MAPK14", "settings": "read-out: apparent Kd; compound concentrations: 100 nM and 1000 nM (sheet 'Samples'), CATDS: 0.55857087808569805; n = 1"}, "MAPKAPK2": {"test_system": "MAPKAPK2", "settings": "read-out: apparent Kd; compound concentrations:100 nM and 1000 nM (sheet 'Samples'); n = 1"}, "MAP2K1": {"test_system": "MAP2K1", "settings": "read-out: apparent Kd; compound concentrations:100 nM and 1000 nM (sheet 'Samples'); n = 1"}, "PIK3C2A": {"test_system": "PIK3C2A", "settings": "read-out: apparent Kd; compound concentrations:100 nM and 1000 nM (sheet 'Samples'); n = 1"}, "PIK3C3": {"test_system": "PIK3C3", "settings": "read-out: apparent Kd; compound concentrations:100 nM and 1000 nM (sheet 'Samples'); n = 1"}, "PIM2": {"test_system": "PIM2", "settings": "read-out: apparent Kd; compound concentrations:100 nM and 1000 nM (sheet 'Samples'); n = 1"}, "[1]": {"settings": "compound concentrations: 100 nM and 1000 nM (sheet 'Samples'), CATDS: 1"}, "[2]": {"settings": "compound concentrations:100 nM and 1000 nM (sheet 'Samples')"}}, "note": "Where two headings read alike, the source gives them in different places.", "data": [{"smiles": "Fc1ccc(-c2c(-c3ccccn3)nc3n2CCS3)cc1", "note": "[SKF-104365]", "values": [{"measurement": "potency estimated from few doses", "setting": "HSPE1", "result": 149, "unit": "nM"}, {"measurement": "potency estimated from few doses", "setting": "NQO2", "result": 1340, "unit": "nM"}, {"measurement": "potency estimated from few doses", "setting": "TGFBR1", "result": 537, "unit": "nM"}]}, {"smiles": "CS(=O)(=O)CCNCc1ccc(-c2ccc3ncnc(Nc4ccc(OCc5ccccc5)c(C(F)(F)F)c4)c3c2)o1.Cl", "note": "[GW574782A]", "values": [{"measurement": "potency estimated from few doses", "setting": "IARS; compound concentrations: 100 nM and 1000 nM (sheet 'Samples'), CATDS: 0.48101189655770898", "result": 1950, "unit": "nM"}, {"measurement": "potency estimated from few doses", "setting": "RIOK2; compound concentrations: 100 nM and 1000 nM (sheet 'Samples'), CATDS: 0.52054883723006395", "result": 1670, "unit": "nM"}]}, {"smiles": "Cc1ccc(-c2nc(Nc3ccncc3)c3ccccc3n2)s1", "note": "[GSK189015A]", "values": [{"measurement": "potency estimated from few doses", "setting": "IARS; [1]", "result": 1440, "unit": "nM"}]}, {"smiles": "CN1CCN(Cc2ccc(-c3cc4ncnc(Nc5ccc(OCc6cccc(F)c6)c(Cl)c5)c4s3)o2)CC1", "note": "[GW784684X]", "values": [{"measurement": "potency estimated from few doses", "setting": "IARS; [2]", "result": 1610, "unit": "nM"}]}, {"smiles": "Cn1cc(C2=C(c3cn(C)c4cc(Cl)ccc34)C(=O)NC2=O)c2ccccc21", "note": "[RO0317597-000]", "values": [{"measurement": "potency estimated from few doses", "setting": "ILK; compound concentrations: 100 nM and 1000 nM (sheet 'Samples'), CATDS: 0.49132594031882498", "result": 1590, "unit": "nM"}, {"measurement": "potency estimated from few doses", "setting": "MAPK10", "result": 1480, "unit": "nM"}]}, {"smiles": "COC(=O)Nc1nc2cc(Oc3ccc(NC(=O)Nc4cc(C(F)(F)F)ccc4Cl)cc3)ccc2[nH]1.Cl", "note": "[GW697465A]", "values": [{"measurement": "potency estimated from few doses", "setting": "ILK; [2]", "result": 2220, "unit": "nM"}]}, {"smiles": "COc1cc(C=NNc2ncnc3c2cnn3-c2ccccc2)ccc1O", "note": "[GW513184X]", "values": [{"measurement": "potency estimated from few doses", "setting": "IRAK3", "result": 1310, "unit": "nM"}, {"measurement": "potency estimated from few doses", "setting": "STK16", "result": 1950, "unit": "nM"}]}, {"smiles": "COC(=O)Nc1nc2ccc(S(=O)(=O)c3ccc(NC(=O)Nc4cc(C(F)(F)F)ccc4F)cc3)cc2[nH]1.Cl", "note": "[GW680908A]", "values": [{"measurement": "potency estimated from few doses", "setting": "JAK2; [1]", "result": 356, "unit": "nM"}]}, {"smiles": "O=C(Nc1cccnc1)c1cc(-c2ccnc(F)c2)ccc1OCc1ccccc1", "note": "[GSK2578215]", "values": [{"measurement": "potency estimated from few doses", "setting": "JAK2; [2]", "result": 322, "unit": "nM"}]}, {"smiles": "O=C(Nc1n[nH]c2nc(-c3cccs3)c(Br)cc12)C1CCCC1", "note": "[SB-743341]", "values": [{"measurement": "potency estimated from few doses", "setting": "MERTK", "result": 1720, "unit": "nM"}]}, {"smiles": "[2H]C([2H])(c1cccc(C(F)(F)F)c1C)n1ccn2c(=O)cc(N3CCOCC3)nc12", "note": "[GSK2289044B]", "values": [{"measurement": "potency estimated from few doses", "setting": "PIK3CB", "result": 16, "unit": "nM"}]}, {"smiles": "COc1cccc(C2=C(Nc3cc(Cl)c(O)c(Cl)c3)C(=O)NC2=O)c1", "note": "[SB-390767]", "values": [{"measurement": "potency estimated from few doses", "setting": "PIK3CD", "result": 191, "unit": "nM"}, {"measurement": "potency estimated from few doses", "setting": "TAOK3", "result": 1110, "unit": "nM"}]}, {"smiles": "COc1cc(C2=NC(c3ccc(Cl)cc3F)C(C(=O)Nc3ccc4[nH]ncc4c3)=C(C)N2)ccn1.O=C(O)C(F)(F)F", "note": "(stereo not drawn) [GSK534911A]", "values": [{"measurement": "potency estimated from few doses", "setting": "PKN3", "result": 1830, "unit": "nM"}, {"measurement": "potency estimated from few doses", "setting": "PRKX", "result": 1320, "unit": "nM"}, {"measurement": "potency estimated from few doses", "setting": "ROCK2", "result": 220, "unit": "nM"}]}, {"smiles": "CN(C)CC1CCn2c(c(C3=C(c4cn(C)c5ccccc45)C(=O)NC3=O)c3ccccc32)C1", "note": "(stereo not drawn) [RO0318830-000]", "values": [{"measurement": "potency estimated from few doses", "setting": "PRKCA; compound concentrations: 100 nM and 1000 nM (sheet 'Samples'), CATDS: 0.195929094272485", "result": 30.2, "unit": "nM"}, {"measurement": "potency estimated from few doses", "setting": "PRKCB; [2]", "result": 88.5, "unit": "nM"}, {"measurement": "potency estimated from few doses", "setting": "PRKCD", "result": 34.5, "unit": "nM"}, {"measurement": "potency estimated from few doses", "setting": "PRKCQ", "result": 123, "unit": "nM"}, {"measurement": "potency estimated from few doses", "setting": "RPS6KA6", "result": 56.8, "unit": "nM"}, {"measurement": "potency estimated from few doses", "setting": "RPS6KB1", "result": 1600, "unit": "nM"}]}, {"smiles": "Cn1cc(C2=C(c3c4n(c5ccccc35)CCC(CN)CC4)C(=O)NC2=O)c2ccccc21", "note": "(stereo not drawn) [RO0319371-000]", "values": [{"measurement": "potency estimated from few doses", "setting": "PRKCA; [2]", "result": 22.2, "unit": "nM"}, {"measurement": "potency estimated from few doses", "setting": "PRKCB; compound concentrations: 100 nM and 1000 nM (sheet 'Samples'), CATDS: 0.217434450418582", "result": 52.3, "unit": "nM"}, {"measurement": "potency estimated from few doses", "setting": "PRKCD", "result": 31.6, "unit": "nM"}, {"measurement": "potency estimated from few doses", "setting": "RPS6KA6", "result": 342, "unit": "nM"}, {"measurement": "potency estimated from few doses", "setting": "RPS6KB1", "result": 306, "unit": "nM"}, {"measurement": "potency estimated from few doses", "setting": "SLK", "result": 2120, "unit": "nM"}]}, {"smiles": "COCCNC(=O)c1ccc(-c2cc(C(=O)NC3CC3)cc(F)c2C)cc1", "note": "[GW868318X]", "values": [{"measurement": "potency estimated from few doses", "setting": "MAPK11; [2]", "result": 108, "unit": "nM"}, {"measurement": "potency estimated from few doses", "setting": "MAPK14", "result": 22.7, "unit": "nM"}, {"measurement": "potency estimated from few doses", "setting": "MAPKAPK2", "result": 79.6, "unit": "nM"}]}, {"smiles": "Nc1c(C(=O)c2cccc(C#CCO)c2)cnn1-c1ccc(F)cc1", "note": "[RO1153836-000]", "values": [{"measurement": "potency estimated from few doses", "setting": "MAPK11; [1]", "result": 591, "unit": "nM"}]}, {"smiles": "O=C1NC(=O)C(c2ccc(Cl)cc2)=C1Nc1cccc(Cl)c1", "note": "[SB-317651]", "values": [{"measurement": "potency estimated from few doses", "setting": "MAP2K1", "result": 1860, "unit": "nM"}, {"measurement": "potency estimated from few doses", "setting": "PIK3C2A", "result": 2450, "unit": "nM"}, {"measurement": "potency estimated from few doses", "setting": "PIK3C3", "result": 1570, "unit": "nM"}, {"measurement": "potency estimated from few doses", "setting": "PIM2", "result": 1320, "unit": "nM"}, {"measurement": "potency estimated from few doses", "setting": "RIOK2; [2]", "result": 1500, "unit": "nM"}]}]}
